Laboratory results reported in PubChem BioAssay AID504652 (National Center for Advancing Translational Sciences (NCATS), 2011).
Among all 360,000 compounds or so, about 11,000 (3.1%) were called active. The full list was thinned out, with actives kept by preference. Unmarked numbers belong to inactive results. No stated cut-off is given here; in the data, active means activity change below about -30%; inactive means the rest.
On the % scale 0 is the no-effect control and ±100 the full control effect.

What follows are molecules tested against D(1A) dopamine receptor (Homo sapiens) (UniProt P21728) (assay: Antagonist of Human D 1 Dopamine Receptor: qHTS). Settings: HEK293 TREx D1 cells, calcium flux, dopamine EC80; at 10 µM; active compounds read low.
Sequence of D(1A) dopamine receptor (Homo sapiens) (P21728 whole entry, looked up): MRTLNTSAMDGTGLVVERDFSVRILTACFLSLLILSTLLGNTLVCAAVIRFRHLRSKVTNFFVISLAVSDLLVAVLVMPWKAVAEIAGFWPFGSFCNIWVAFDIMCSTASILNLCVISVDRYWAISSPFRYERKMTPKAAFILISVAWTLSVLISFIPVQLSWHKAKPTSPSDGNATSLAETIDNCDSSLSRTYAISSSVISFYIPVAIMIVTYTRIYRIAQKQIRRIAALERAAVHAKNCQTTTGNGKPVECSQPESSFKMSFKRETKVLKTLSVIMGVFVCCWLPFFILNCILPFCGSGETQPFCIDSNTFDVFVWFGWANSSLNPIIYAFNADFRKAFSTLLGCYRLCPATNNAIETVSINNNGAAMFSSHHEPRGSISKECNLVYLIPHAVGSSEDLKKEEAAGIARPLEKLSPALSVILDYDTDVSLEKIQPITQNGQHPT
Outline: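 Allosteric or orthosteric antagonism assessed as attenuation of the calcium response to EC80 dopamine, added 180 s after compound, in induced HEK293 Trex D1 cells loaded with no-wash calcium dye.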
Cc1ccc(Cl)c(OCC(=O)N(C)CC(=O)Nc2ccc(N3CCOCC3)cc2)c1 was tested, and the activity change, negative = inhibition was -14.5%.
With Cc1cc(=O)c2cc(C(=O)Nc3cccc(C)c3C)ccc2[nH]1 the activity change, negative = inhibition was -7.41%.
With Cc1ccc2[nH]c3c(c2c1)CN(C(=O)CN1CCN(c2ccccc2)CC1)CC3 the activity change, negative = inhibition was -26.5%.
Cc1ccc2onc(CC(=O)N3CCN(c4ccc(Cl)cc4)CC3)c2c1 was tested, and the activity change, negative = inhibition was -0.0287%.
In the case of CCc1ccccc1NC(=O)CSc1nnc(-c2ccncc2)o1, the activity change, negative = inhibition was 7.4%.
For COc1cc2nc(SCC(=O)Nc3ccccc3F)n3nc(-c4ccccc4)nc3c2cc1OC, the activity change, negative = inhibition was -6.83%.
CN1CCN(C(=O)/C(=C\c2ccc3c(c2)OCO3)NC(=O)c2cccs2)CC1 gave an activity change, negative = inhibition of -1.26%.
In the case of COc1ccc(NS(=O)(=O)c2ccc(Oc3c(C#N)cccc3C#N)cc2)cc1, the activity change, negative = inhibition was -44.8% (active).
For CSc1ncccc1C(=O)NCc1ccccc1Cl, the activity change, negative = inhibition was -34.3% (active).
In the case of Cc1ccc(CNC(=O)COc2ccc3c(c2)CCC3)cc1, the activity change, negative = inhibition was 0.495%.
For CCc1ccccc1N1CC(c2nc3ccccc3n2CCCCOc2ccccc2)CC1=O (stereo unspecified), the activity change, negative = inhibition was -13.7%.
Cc1ccc(C)c(Cn2c(C)c(CNCc3ccc(F)cc3)c(C(=O)O)c2C)c1 showed an activity change, negative = inhibition of -10.2%.
For O=C(Cc1ccc(F)cc1)N1CCN=C1SCc1cccc([N+](=O)[O-])c1, the activity change, negative = inhibition was -1.86%.
With CN(Cc1ccccc1)CC(O)COc1ccc(CNCc2cc3ccccc3s2)cc1 (stereo unspecified) the activity change, negative = inhibition was -41.2% (active).
For S=C(Nc1ccc(Br)cc1)NC1CCN(Cc2ccccc2)CC1, the activity change, negative = inhibition was -68.5% (active).
COCCCNC(=O)/C(C#N)=C/c1c(N2CCCCCC2)nc2ccccn2c1=O showed an activity change, negative = inhibition of 13.8%.
Work on O=C(COc1ccc(Cl)cc1[N+](=O)[O-])N1CCCCC1 yielded an activity change, negative = inhibition of 15.9%.
CC(=O)NC1=NN(C(C)=O)C(C)(CCS(=O)(=O)c2ccc(Cl)c(Cl)c2)S1 (stereo unspecified) was tested, and the activity change, negative = inhibition was -39.7% (active).
With COc1cccc(NC(=S)C(C#N)=C2N(C)c3ccccc3N2C)c1 the activity change, negative = inhibition was 0.557%.
Work on COc1ccc(S(=O)(=O)NC(C)C(=O)N2CCCCCC2)cc1 (stereo unspecified) yielded an activity change, negative = inhibition of 6.5%.
CC(C)Sc1ncnc2c1cnn2-c1ccccc1 showed an activity change, negative = inhibition of 11.9%.
With CCCCN(C)CCCNC(=O)CN1N=C(c2ccc(OC)cc2)CCC1=O the activity change, negative = inhibition was 3.24%.
Cc1ccccc1OCCSc1nc2ccc(NC(=O)c3ccco3)cc2s1 was tested, and the activity change, negative = inhibition was -30%.
O=C(NCc1ccccc1)c1ccc(CNc2c(N3CCCC3)c(=O)c2=O)cc1 gave an activity change, negative = inhibition of -9.38%.
Molecule O=C(c1ccccc1F)N1CCC(c2nc3c(nnn3Cc3cccc(F)c3)c(=O)[nH]2)CC1 has an activity change, negative = inhibition of 0.447%.
O=C(CNC1CCCCC1)NCC1(c2ccccc2)CCCC1 was tested, and the activity change, negative = inhibition was 4.83%.
CSc1ccc(CCNC(=O)C2CCN(c3nnc(-n4cccc4)s3)CC2)cc1 gave an activity change, negative = inhibition of 11.1%.
CC1CN(C(=O)CCC(=O)NCCCN2CCC(Cc3ccccc3)CC2)c2cc(Cl)ccc2O1 (stereo unspecified) was tested, and the activity change, negative = inhibition was -43.5% (active).
In the case of Cc1c(Cl)cccc1NC(=O)CCS(=O)(=O)c1ccc2c(c1)oc(=O)n2C, the activity change, negative = inhibition was -0.334%.
In the case of CN(C(=O)CN(CCO)CC(=O)N(C)C(C)(C)Cc1ccccc1)C(C)(C)Cc1ccccc1, the activity change, negative = inhibition was -97.3% (active).
CCCCN(CC)CCCNC(=O)Cn1ncc2c([nH]c3ccc(C)cc32)c1=O was tested, and the activity change, negative = inhibition was 3.23%.
Molecule COc1cc(C2c3c(oc4ccccc4c3=O)C(=O)N2c2nc(C)c(C)s2)ccc1O (stereo unspecified) has an activity change, negative = inhibition of 6.01%.
With Cc1nn(-c2ccccc2)c(-n2cccc2)c1C(=O)O the activity change, negative = inhibition was -45.8% (active).
COc1ccccc1NC(=O)[C@H](COCc1ccccc1)NC(=O)OC(C)(C)C showed an activity change, negative = inhibition of -13.2%.
With CNC(=O)c1[nH]cnc1C(=O)N[C@@H](CC(C)C)C(=O)OC(C)(C)C the activity change, negative = inhibition was -1.57%.
For Cc1ccccc1NC(=O)Cn1c(=O)n(CC2CCC(C(=O)NCCc3ccccc3)CC2)c(=O)c2ccccc21 (stereo unspecified), the activity change, negative = inhibition was -13.6%.
Work on FC(F)(F)Oc1ccc(NC(=S)NCc2ccccc2)cc1 yielded an activity change, negative = inhibition of -19.3%.
In the case of O=C(c1ccc(C(F)(F)F)cc1)N1CCC(c2nc(-c3ccc(S(=O)(=O)N4CCCC4)cc3)no2)CC1, the activity change, negative = inhibition was -0.206%.
Work on Cc1cc(C(=O)Nc2ccc(C)c(S(=O)(=O)N3CCOCC3)c2)c2ccccc2n1 yielded an activity change, negative = inhibition of 11.4%.
Molecule COc1ccccc1CNC(=O)CCn1c(=O)c2ccccc2n(CC(=O)Nc2cccc(Cl)c2)c1=O has an activity change, negative = inhibition of -3.25%.
Molecule O=C(CCN1C(=O)c2ccccc2C1=O)NNC(=O)c1ccc(Cl)cc1Cl has an activity change, negative = inhibition of -4.44%.
Work on COc1ccc(-c2nc3nc(C)cc(C)n3c2Nc2c(C)cccc2C)cc1 yielded an activity change, negative = inhibition of 4.35%.
For Cc1ccc(-c2nc(C#N)c(NCCCn3ccnc3)o2)cc1, the activity change, negative = inhibition was 5.54%.
For COc1cc(NC(=O)COc2ccccc2Cl)ccc1NC(=O)C(C)C, the activity change, negative = inhibition was 0.361%.
COc1cc(C(=O)OCC(=O)NC(C)CCc2ccccc2)cc(OC)c1OC (stereo unspecified) gave an activity change, negative = inhibition of 0.765%.
In the case of COc1ccc(-c2noc(CCCC(=O)NC3CCCC3)n2)cc1OC, the activity change, negative = inhibition was -31.9% (active).
With COc1cc(CCC(=O)N2CCN(c3ccccc3Cl)CC2)cc(OC)c1OC the activity change, negative = inhibition was -35% (active).
For COc1cccc(NC(=O)CC2C(=O)NCCN2C(=S)Nc2ccc(F)cc2)c1 (stereo unspecified), the activity change, negative = inhibition was -8.91%.
CCc1ccc(NC(=O)c2cc3c(=O)n(Cc4cccnc4)ccc3nc2C)cc1 was tested, and the activity change, negative = inhibition was -4.72%.
With O=C(COc1ccc(Cl)cc1)NCCS(=O)(=O)N1CCN(c2ccc(F)cc2)CC1 the activity change, negative = inhibition was -39.2% (active).
Cc1cccc(-c2ncc(CN3CCC(CO)(CCCc4ccccc4)CC3)cn2)c1 was tested, and the activity change, negative = inhibition was 16.2%.
With CCCC(=O)Nc1cc(OCC)c(NC(=O)NC2CCCCC2)cc1OCC the activity change, negative = inhibition was -5.85%.
O=C(CCC(=O)N1CCCC1)Nc1ccc([N+](=O)[O-])cc1 gave an activity change, negative = inhibition of 15.5%.
COc1cc([N+](=O)[O-])cc([N+](=O)[O-])c1NC(=O)N1CCOCC1 was tested, and the activity change, negative = inhibition was -32.7% (active).
With Cc1ccc(-c2nnc(Nc3ccc(OCC(N)=O)cc3)c3ccccc23)cc1S(=O)(=O)NCC1CCCO1 (stereo unspecified) the activity change, negative = inhibition was -11.9%.
In the case of CCn1c(C(=O)Nc2cc(Cl)ccc2C)cc2sc(Cl)cc21, the activity change, negative = inhibition was -0.309%.
Molecule CC1CCCCN1Cc1c(O)ccc2c(=O)c(-c3cccc(Cl)c3)c(C(F)(F)F)oc12 (stereo unspecified) has an activity change, negative = inhibition of 8.91%.
CCc1ccc(CNC(=O)c2ccc(CS(=O)c3ccc(Br)cc3)o2)cc1 (stereo unspecified) was tested, and the activity change, negative = inhibition was 6.94%.
CC(=O)O[C@H]1CC[C@@]2(C)[C@@H](CC[C@@H]3[C@@H]2CC[C@]2(C)[C@@H](C(C)(C)O)C[C@@H]32)C1 showed an activity change, negative = inhibition of -15.9%.
Work on COc1ccc(CNc2nc(-c3ccc(Cl)cc3)cc(C(F)(F)F)n2)cc1 yielded an activity change, negative = inhibition of -13.9%.
O=C(NCc1ccco1)c1ccc([N+](=O)[O-])cc1Cl was tested, and the activity change, negative = inhibition was -6.24%.
With CSc1ccc(CCNC(=O)c2cnn(-c3ccccc3)c2-n2cccc2)cc1 the activity change, negative = inhibition was 1.42%.
For O=C(Cc1csc(Nc2nc(=S)[nH]c3ccccc23)n1)NCCCN1CCN(c2cccc(Cl)c2)CC1, the activity change, negative = inhibition was -56.6% (active).
In the case of COc1ccc(CN2CCCC(N3CCc4ccccc4C3)C2)c(O)c1 (stereo unspecified), the activity change, negative = inhibition was -0.568%.
For CCOC(=O)c1ccc(NC(=O)C2CCN(S(=O)(=O)c3ccc4c(c3)CCCC(=O)N4)CC2)cc1, the activity change, negative = inhibition was 2.67%.
S=C(NN=C1CCN(Cc2ccccc2)CC1)NC1CCCCC1 showed an activity change, negative = inhibition of 2.36%.
With O=C(NCCNc1ccccc1[N+](=O)[O-])c1ccccc1F the activity change, negative = inhibition was 18.2%.
In the case of O=c1oc(-c2ccco2)nc2sc3c(c12)CCCCC3, the activity change, negative = inhibition was -12.2%.
Work on CC1CCN(S(=O)(=O)c2ccc3c(ccn3CC(=O)O)c2)CC1 yielded an activity change, negative = inhibition of -15%.
Molecule CC(=O)Nc1ccc(OC(=O)COc2ccc(Br)cc2)cc1 has an activity change, negative = inhibition of -21.3%.
Molecule CCN(CC)CCNC(=O)c1cc2c(=O)oc3ccc(C)cc3c2s1 has an activity change, negative = inhibition of 4.45%.
Cc1ccc(C(=O)N2CCc3cc(CNC(=O)c4ccc(Br)cc4)ccc32)cc1 showed an activity change, negative = inhibition of 3.02%.
CC(C)c1ccc(NC(=O)C2CCN(c3nc(-c4ccc(C(C)C)cc4)no3)CC2)cc1 was tested, and the activity change, negative = inhibition was -20.6%.
For N#Cc1ccc(OCCN2C(=O)NC3(CCSC3)C2=O)cc1 (stereo unspecified), the activity change, negative = inhibition was -30.6% (active).
In the case of Cc1ccc(C)c(S(=O)(=O)N2CC(=O)Nc3ccccc32)c1, the activity change, negative = inhibition was -34.4% (active).
For O=C(c1ccc(F)cc1)n1cc(C(=S)N2CCOCC2)c2ccccc21, the activity change, negative = inhibition was -30.2% (active).
CCC1(C)Cc2c(sc3[nH]c(=S)n(Cc4ccccc4)c(=O)c23)CO1 (stereo unspecified) was tested, and the activity change, negative = inhibition was -1.45%.
For COc1ccccc1CNS(=O)(=O)c1cc(Br)cc2c1N(C(C)=O)C(C)C2 (stereo unspecified), the activity change, negative = inhibition was 7.16%.
Molecule Cc1ccc(-c2nnc(Nc3cccc(Br)c3)c3ccccc23)cc1S(=O)(=O)NCC1CCCO1 (stereo unspecified) has an activity change, negative = inhibition of -11.8%.
Work on CC(CNc1ccc([N+](=O)[O-])cc1)NC(=O)c1ccccc1Br (stereo unspecified) yielded an activity change, negative = inhibition of -2.12%.
Work on COc1cccc(C(=O)NC2=NC(c3ccc(N(C)C)cc3)CC(=O)N2)c1 (stereo unspecified) yielded an activity change, negative = inhibition of -6.47%.
Cc1cc(C)cc(OCC(=O)Nc2nc(-c3ccc(F)cc3)ns2)c1 gave an activity change, negative = inhibition of -4.25%.
In the case of Cn1c(=O)nc2n(-c3ccc(Br)cc3)c3cccc(Cl)c3cc-2c1=O, the activity change, negative = inhibition was -15.6%.
In the case of COc1ccc(C(=O)NC2CC2)cc1OC1CCN(C/C=C/c2ccccc2)CC1, the activity change, negative = inhibition was -56.2% (active).
Cc1ccccc1CSc1nc(-c2ccccc2)nc2c1Cc1c(CO)cnc(C)c1O2 gave an activity change, negative = inhibition of -5.66%.
Work on COc1cc2nc(NCC(C)c3ccccc3)n3nc(-c4ccccc4)nc3c2cc1OC (stereo unspecified) yielded an activity change, negative = inhibition of -4.86%.
CC1CCN(c2ccc(C(=O)NCc3ccc4c(c3)OCO4)cc2[N+](=O)[O-])CC1 gave an activity change, negative = inhibition of -7.43%.
COc1ccc(Oc2coc3cc(OC(=O)c4cncc(Br)c4)ccc3c2=O)cc1 was tested, and the activity change, negative = inhibition was -0.64%.
CCc1cccc(NC(=O)CCC(=O)O)c1 was tested, and the activity change, negative = inhibition was -45.7% (active).
CCOC(=O)c1ccc2[nH]c3c(c2c1)CCCC3NC=O (stereo unspecified) gave an activity change, negative = inhibition of -2.15%.
CN(C)CCCn1c(SCc2ccc(Cl)cc2)nnc1-c1ccncc1 gave an activity change, negative = inhibition of 10.2%.
